# Screening results from PubChem.
# DAX1 inh-1 = DAX1 (NR0B1) inhibitors, primary screen, cell-based, HEK293, Gal4-DAX1, luciferase luminescence; Nuclear receptor subfamily 0 group B member 1 (Homo sapiens), P51843; HEK293 Gal4-DAX1 luciferase reporter; inhibition, % at 6.75 µM; actives 0.99% (n = 340,000); AID 504766, 2011;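 active means inhibition above the mean over all tested compounds plus 3 SD, cut at about 4.2% in these data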;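 further: 0% = DAX1-transfected cells with DMSO and 100% = empty-vector control cells with DMSO; inhibition shows as a rise in luminescence from relieved DAX1 repression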
# Target sequence (P51843 207-470 limits assumed): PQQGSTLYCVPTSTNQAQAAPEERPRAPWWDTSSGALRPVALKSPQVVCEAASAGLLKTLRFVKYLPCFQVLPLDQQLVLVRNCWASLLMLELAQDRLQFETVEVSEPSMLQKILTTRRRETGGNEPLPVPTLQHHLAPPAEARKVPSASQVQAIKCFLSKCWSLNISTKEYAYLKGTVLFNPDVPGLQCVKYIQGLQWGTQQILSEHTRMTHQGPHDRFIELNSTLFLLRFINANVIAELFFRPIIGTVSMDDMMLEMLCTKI
# SMARCA2 activ = SMARCA2 (BRM) function activators, primary screen, cell-based, luminescence, high throughput; MG213 cells, MMTV-luciferase reporter, dexamethasone, overnight; activation, % at 9.1 µM; actives 1% (n = 370,000); in the data active means activation above about 7.8%;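 further: 0% = vehicle wells and 100% = reference activator wells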
# hgDAF-12 ag = H. glycines DAF-12 receptor agonists, primary screen, cell-based, luminescence, HEK293, GAL4 fusion, UAS-luciferase | activation, % at 6.8 µM | actives 1.8% (n = 370,000) | Nuclear hormone receptor DAF-12 (Heterodera glycines), GAL4 fusion | HEK293 GAL4-hgDAF12 UAS-luciferase reporter, agonist luminescence; normalized to butyrate control;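 active means activation above a cutoff set at the mean of all screened compounds plus 3 SD, cut at about 10% in these data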;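 further: 0% = DMSO wells and 100% = sodium butyrate wells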
# DAX1 inh-2 = DAX1 (NR0B1) inhibitors on StAR promoter, primary screen, cell-based, luminescence, SF-1 (NR5A1), full-length DAX-1. actives 1.1% (n = 370,000). inhibition, % at 6.8 µM. HEK293T StAR-luciferase reporter, SF-1/DAX-1 repression relief;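 active means inhibition above the mean over all tested compounds plus 3 SD, cut at about 3.6% in these data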;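 further: 0% = DAX-1 cells with DMSO and 100% = cells lacking DAX-1 with DMSO; higher inhibition means more luminescence from relief of DAX-1 repression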
# ssDAF-12 act = S. stercoralis DAF-12 nuclear receptor activators, primary screen, cell-based, luminescence, HEK293, GRIP1 co-expression, lit1-tk-luc. Nuclear hormone receptor DAF-12 (Strongyloides stercoralis). HEK293 ssDAF-12/GRIP1 lit1-tk-luc reporter; % of 3 µM dafachronic acid response. activation, % at 6.8 µM. actives 1% (n = 370,000);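 active means activation above the mean over all tested compounds plus 3 SD, cut at about 0.9% in these data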;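 further: 0% = DMSO-only wells and 100% = 3 µM delta7-dafachronic acid wells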
# hcDAF12 agonist = H. contortus DAF-12 nuclear receptor activators, primary screen, cell-based, luminescence, HEK293, lit1-tk-luc reporter | HEK293 hcDAF-12 lit1-tk-luc reporter; 0% DMSO, 100% Δ7-dafachronic acid | activation, % at 6.8 µM | actives 1.4% (n = 370,000) | AID 652067, 2013;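 active means activation above the mean of all tested compounds plus 3 SD, cut at about 5.5% in these data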;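 further: 100% = response to 3 µM Δ7-dafachronic acid high control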
# Active calls of the source: *; . = not tested or not shown. Only some compounds are listed: those with a hit (about 4.8% of all), similar ones and a draw of the others.
SMILES,DAX1 inh-1,SMARCA2 activ,hgDAF-12 ag,DAX1 inh-2,ssDAF-12 act,hcDAF12 agonist
COC(=O)c1ccc(NC(=O)CN(c2ccc(OC)cc2)S(C)(=O)=O)cc1,0,3,12*,1,-1,3
CC(C)NC(=O)N(C)C[C@H]1Oc2c(NS(=O)(=O)c3cn(C)cn3)cccc2C(=O)N([C@H](C)CO)C[C@@H]1C,3,-1,-3,0,-1,0
C=CCn1c(SCC(N)=O)nc2nc3c(cc2c1=O)COC(C)(C)C3,1,-3,3,0,-1,0
CC1CC(=O)c2cnc(Nc3ccccc3)nc2C1 (stereo not given),3,2,10,4.0*,0,4
O=C(CSc1nnc(-c2ccc(O)cc2)o1)N1CCOCC1,1,-1,3,1,-1,1
O=C(Nc1ccc2c(c1)OCCO2)C1CCC1,1,-1,3,0,-1,0
CCCCN(CCCNC(=O)C1CCCN(S(=O)(=O)CC)C1)Cc1ccccc1 (stereo not given),2,1,1,0,-1,1
COc1ccc(C2(CNC(=O)c3ccc(OC)c([N+](=O)[O-])c3)CCCCC2)cc1OC,-2,-2,-9,0,-1,-2
Cc1ccc(NC(=O)CN(C)C(=O)CNC(=O)c2cccs2)cc1,1,-3,2,2,-1,-2
C[C@@H](C(=O)NCc1ccc(S(C)(=O)=O)cc1)[C@@H]1C[C@@]1(C)[C@@H](NC(=O)OCc1ccccc1)c1ccccc1,0,-1,-3,0,-1,-1
CCC(C)C(=O)OC1CCC=C2C=CC(C)C(CCC3CC(O)CC(=O)O3)C21 (stereo not given),2,2,5,1,-1,2
COc1ccc(NC(=O)Nc2cc(C)ccc2F)cc1,1,3,10,3.9*,0,2
COC(=O)[C@@]12C[C@@H](CC(=O)NCCCN3CCCC3=O)C(=O)N(CCc3ccc(OC)c(OC)c3)C1=CCC(C)(C)C2,.,0,-4,3.8*,-1,1
O=C(Cc1c(F)cccc1Cl)Nc1cccnc1,0,1,0,0,-1,2
CC(=O)Nc1ccc(S(=O)(=O)NCc2ccccn2)cc1,4.3*,0,-1,-1,-1,-1
FC(F)(F)c1cnc(Oc2cccc3ccccc23)c(Cl)c1,0,-4,2,0,1.0*,3
C/C(CC(C)C)=N/Nc1ccc([N+](=O)[O-])cc1[N+](=O)[O-],0,2,2,1,0,4
COC(=O)c1cccc(N2C(=O)c3ccccc3S2(=O)=O)c1,3,5,2,-1,-1,-1
CN(C)S(=O)(=O)c1ccc2c(c1)c(=O)c(C(=O)N1CCOCC1)cn2C,5.9*,0,3,1,-2,2
CC(C)c1ccc(NC(=O)c2cc(S(=O)(=O)N3CCCC3)c[nH]2)cc1,-1,-3,-3,-2,-1,-4
O=S(=O)(c1ccc(Br)cc1)c1cnc2ccccc2n1,1,0,-1,-1,-1,0
CCCCNC(=O)COC(=O)c1ccc(Cl)c(S(=O)(=O)N2CCCC2)c1,0,5,2,-1,-1,-2
COc1ccc2c(C(=O)c3ccc(C)cc3)n(Cc3ccc(C(N)=O)cc3)[n+]([O-])c2c1,2,4,10,2,2.1*,11*
CCOc1ccc(N(CC(=O)NCc2ccccc2)C(=O)Cn2nnc(-c3ccc(C)o3)n2)cc1,1,-4,2,0,-1,-2
O=C(Cc1cccs1)N1CCN(S(=O)(=O)c2ccccc2)CC1,0,0,-1,0,-1,-1
SMILES,DAX1 inh-1,SMARCA2 activ,hgDAF-12 ag,DAX1 inh-2,ssDAF-12 act,hcDAF12 agonist
C[C@]1(C(=O)NCCN2CCOCC2)C=C[C@@H](Cc2ccccc2)N1C(=O)c1ccccc1,2,0,1,0,-1,0
Cc1ccc(-n2cnc3c(sc4nccc(N(C)C)c43)c2=O)cc1,1,3,4,1,-1,-1
O=C(Cc1ccccc1)Nc1nc2ccccc2[nH]1,-2,1,5,1,-1,-1
O=C(NN=C1CCN(Cc2ccccc2)CC1)c1ccccc1,2,5,11*,1,0,2
CC(C)NC(=O)c1cc2ccccc2o1,5.1*,5,2,0,-1,-2
COc1ccc(C)cc1NC(=O)C1COc2ccccc2O1 (stereo not given),-1,1,2,4.2*,-1,3
Cc1ccc(NCc2ccc(O)c3ncccc23)cc1C,-1,4,-2,0,1.9*,-2
CC(Oc1cccc(Cl)c1)C(=O)Nc1cc(Cl)ccc1N1CCOCC1 (stereo not given),2,2,0,-1,-1,4
Cc1ccccc1C(=O)NC[C@@H]1CCCN2CCCC[C@H]12,4.5*,-3,-2,0,-2,2
Cn1cc(C=O)c2ccccc21,-1,-3,1,0,1.3*,2
COc1ccc(NC(=O)Nc2ccc(Br)c(C)c2)cc1,4.9*,-2,2,1,-2,-1
Cc1oc(-c2ccc(Cl)cc2)nc1CS(=O)CC(=O)NCc1ccco1 (stereo not given),0,-3,11*,0,-1,-2
COc1ccc(Cc2c(-c3ccc(Cl)cc3)nc3cc(C)c(Br)c(C)n23)c(C)c1,.,4,13*,1,0.9*,5
CCCOc1ccc(N2C(=O)CC(N(CCCO)C(=O)CC)C2=O)cc1 (stereo not given),1,0,0,0,-1,-2
CN(C(=O)c1ccccc1)c1ccc(OCC(=O)NC2CCS(=O)(=O)C2)cc1 (stereo not given),0,-3,-1,0,-1,0
O=C(CCc1nc2ccccc2c(=O)[nH]1)NCc1ccco1,5.4*,1,-4,1,-1,1
O=C(NCCc1c[nH]c2ccccc12)c1cc([N+](=O)[O-])cc([N+](=O)[O-])c1,-1,0,-1,0,0.9*,5
COc1ccccc1CNC(=O)CSc1ccccc1,1,5,11*,3,-1,2
CCN(CC)C(CNC(=O)CSc1nnnn1-c1c(C)cccc1C)c1ccco1 (stereo not given),0,-2,0,3.6*,0,-1
